SMILES strings stand for the structures. Records with an inconclusive call do not appear. Active and inactive are the calls of the source. Calls follow the shape of the dose curve; as a rule, active = well fitted cell-killing curve with a large enough effect; inconclusive = small, poorly fitted or top-dose-only effect; inactive = flat fitted curve, though single readings scatter.
% is scaled to controls: 0 for no effect and ±100 for the full control effect; potency is read from the fitted curve at half-maximal effect.

A short description of this experiment: DAPI mCherry counterscreen qHTS for Zika virus inhibitors. Also: nearly all actives have a fitted effect of over 55% in size. The note with it: Vero cells, DAPI nuclear count cytotoxicity, imaging 48-72 h; series mostly up to 32.6 µM. The source says: Assay Submitters (PI): Avindra Nath, Ph.D., National Institute of Neurological Disorders and Stroke (NINDS), Bethesda, MD Radhakrishnan Padmanabhan, Ph.D., Georgetown University (GU), Washington D.C. Zika Virus causes congenital defects, including microcephaly and is associated with Guillain-Barre syndrome, eningoencephalitis and myelitis in infected adult. […] Using a target-based approach, we hope to establish a screening paradigm to uncover novel, cell-active NS2B-NS3 protease (Zika Virus) specific inhibitors from NCATS' collection of small molecules using qHTS. […] Four assay panel was created to identify potential Zika Virus inhibitors. Namely, (1) GU unlinked NS2B-NS3 AMC tagged protease qHTS, (2) GU unlinked NS2B-NS3 Rhodamine tagged protease qHTS, (3) NINDS linked NS2B-NS3 AMC tagged protease qHTS, (4) NINDS linked NS2B-NS3 Rhodamine tagged protease qHTS. Active compounds were re-acquired and re-screened to confirm inhibition. Inhibitors were further screened against various confirmatory and counterscreens in dose response format. […] A DAPI (mCherry counterscreen) which determine Vero cell cytotoxicity was used to exclude false positive compounds. […] Early Translation Branch (ETB) National Center for Advancing Translational Sciences (NCATS), Rockville, MD National Institute of Health (NIH), Bethesda, Maryland
384 well ZIKV-mCherry & mCherry DAPI counterscreen: We have developed a new orthogonal imaging assay in 384-well plate format, which uses recombinant virus ZIKV-mCherry in Vero cells. Briefly, 30 microL of Vero cells derived from a green monkey cell line, were dispensed by Multidrop Dispenser into a clear solid bottom black 384 well plate (ultracarrier, Perkin Elmer LifeSciences) at a concentration of 5,000 cells per well. The plate was incubated overnight in a CO2 incubator at 37 degrees C. Compounds were delivered as a 126 nL DMSO solution by Kalypsys pintool transfer. Following compound transfer, 10 microL of ZIKV-mCherry was added at an MOI of 1 and incubated in a CO2 incubator for 48-72 hrs at 37 degrees C. After sufficient incubation of infected cells in test plates, 8 microL of 32% PFA was dispensed into assay plates to fix cells and incubated for 20 min at room temperature. Plates were washed 3 times with PBS using BioTek EL406 microplate washer/dispenser. After washing, 30 microL of PBS with 0.01% TX-100 containing Hoechst dye was dispensed into the each well of the plates for nuclear staining. 384-well plates were imaged on an automated, widefield high content imager (INCell 2200, GE Healthcare) using a 10x/0.45 NA lens and standard DAPI (nuclear stain) and mCherry (cy5) excitation and emission filters. The TIFFs were quantitated using the canned Multi Target Analysis protocol (GE Investigator Workstation software v3.7.2). Briefly, nuclei from the DAPI channel were identified using top hat segmentation and a sensitivity setting of 96 and minimum size area of 35 microm2. A recombinant Zika viral infection was monitored in the Cy5 channel (cells) using a 2 microm collar dilation from the nuclear bitmap. mCherry objects with an average nuclear RFU intensity above 450 (3 stdev above mean negative control wells) were considered "mcherry positive" and data was analyzed by percent infection rate.
In the case of `CC(C)=CCCC1(C)C=Cc2c(O)c3c(c(CC=C(C)C)c2O1)OC12C(=CC4CC1C(C)(C)OC2(C/C=C(/C)C(=O)O)C4O)C3=O` (stereo not drawn), the Potency was 3.16 µM (active). Turning to `O=C1OC(c2ccc(O)c(S(=O)(=O)O)c2)(c2ccc(O)c(S(=O)(=O)O)c2)c2c(Br)c(Br)c(Br)c(Br)c21`, the Potency result is “inactive”. Next, `O=c1c(O)c(-c2ccc(O)c(O)c2)oc2c(O)c(O)cc(O)c12`: “inactive”; `O=C(O)c1cc(Oc2ccc(C(F)(F)F)cc2Cl)ccc1[N+](=O)[O-]`: “inactive”. With `CN(C)[C@@H]1C(=O)C(C(N)=O)=C(O)[C@@]2(O)C(=O)C3=C(O)c4c(O)cccc4[C@@](C)(O)[C@H]3[C@H](O)[C@@H]12` the entry was “inactive”.

For `Cc1cc(SCc2sc(-c3ccc(C(F)(F)F)c(F)c3)nc2C)ccc1OCC(=O)O`, the Potency is 14.1 µM (active). Next, `CNc1ccc2oc(C[C@@H]3OC4(CC[C@@H]3C)O[C@H]([C@@H](C)C(=O)c3ccc[nH]3)[C@H](C)C[C@H]4C)nc2c1C(=O)O` (stereo partly drawn): 1 µM (active); `CCCCCOc1cc2c(cc1-c1cc(/C=C/C(=O)O)ccc1O)C(C)(C)CCC2(C)C`: 15.8 µM (active); `O=C(Nc1ccc(Br)cc1)c1cc(Br)cc(Br)c1O`: 8.91 µM (active). For the molecule `O=c1oc2ccccc2c(O)c1C(CC(O)c1ccc(-c2ccc(Br)cc2)cc1)c1ccccc1` (stereo not drawn), the Potency was 15.8 µM (active). As for `N[C@@H](Cc1ccc(Oc2cc(I)c(O)c(I)c2)c(I)c1)C(=O)O`, the Potency entry was “inactive”. In the case of `O=c1c(C2CC(c3ccc(-c4ccc(Br)cc4)cc3)Cc3ccccc32)c(O)sc2ccccc12` (stereo not drawn), the Potency was 8.91 µM (active).

In the case of `CC(C)=CCC[C@]1(C)C=Cc2c(O)c3c(c(CC=C(C)C)c2O1)O[C@]12C(=C[C@@H]4CC1C(C)(C)O[C@@]2(C/C=C(/C)C(=O)O)C4=O)C3=O`, the Potency was 1.12 µM [infected with Zika reporter virus, MOI 1] (active). With `O=C1C(I)=CC(=C(c2cc(I)c(O)c(I)c2)c2ccccc2C(=O)O)C=C1I` the figure was 25.1 µM (active); with `O=C(O)C(=O)c1cn(Cc2ccccc2)c2ccc(-c3ccc(OC(F)(F)F)cc3)cc12`, 28.2 µM (active); with `CC(=O)c1c(O)c(C)c(O)c(Cc2c(O)c3c(c(C(=O)/C=C/c4ccccc4)c2O)OC(C)(C)C=C3)c1O`, 14.1 µM (active).

As for `CC1=C(O)C(=O)C=C2C1=CC=C1[C@@]2(C)CC[C@@]2(C)[C@@H]3C[C@](C)(C(=O)O)CC[C@]3(C)CC[C@]12C`, the Potency was 1.12 µM (active). Next, `C[C@H]1[C@H]2Cc3ccc(O)cc3[C@]1(C)CCN2CCc1ccccc1`: 22.4 µM (active).

The values above are taken from PubChem BioAssay AID1347156 (National Center for Advancing Translational Sciences (NCATS), 2019).
